Test results from the supplement of paper PMC12819154, “High-throughput peptide-centric local stability assay extends protein–ligand identification to membrane proteins, tissues and bacteria” (Nature Structural & Molecular Biology, 2025).

compound: CN[C@@H]1C[C@H]2O[C@@](C)([C@@H]1OC)n1c3ccccc3c3c4c(c5c6ccccc6n2c5c31)C(=O)NC4 [staurosporine]; experiment: log2 fold change of tryptic peptide abundance, ligand vs vehicle (limited proteolysis) (log2 ratio); higher = more trypsin-susceptible (destabilized); conditions: ligand concentration: 20 uM; sample: K562 cleared lysate; digestion: 4 min, 22 C (HT-PELSA RT4min, Orbitrap Astral)

Chain of UniProt Q8TEQ6 (Q8TEQ6 whole entry): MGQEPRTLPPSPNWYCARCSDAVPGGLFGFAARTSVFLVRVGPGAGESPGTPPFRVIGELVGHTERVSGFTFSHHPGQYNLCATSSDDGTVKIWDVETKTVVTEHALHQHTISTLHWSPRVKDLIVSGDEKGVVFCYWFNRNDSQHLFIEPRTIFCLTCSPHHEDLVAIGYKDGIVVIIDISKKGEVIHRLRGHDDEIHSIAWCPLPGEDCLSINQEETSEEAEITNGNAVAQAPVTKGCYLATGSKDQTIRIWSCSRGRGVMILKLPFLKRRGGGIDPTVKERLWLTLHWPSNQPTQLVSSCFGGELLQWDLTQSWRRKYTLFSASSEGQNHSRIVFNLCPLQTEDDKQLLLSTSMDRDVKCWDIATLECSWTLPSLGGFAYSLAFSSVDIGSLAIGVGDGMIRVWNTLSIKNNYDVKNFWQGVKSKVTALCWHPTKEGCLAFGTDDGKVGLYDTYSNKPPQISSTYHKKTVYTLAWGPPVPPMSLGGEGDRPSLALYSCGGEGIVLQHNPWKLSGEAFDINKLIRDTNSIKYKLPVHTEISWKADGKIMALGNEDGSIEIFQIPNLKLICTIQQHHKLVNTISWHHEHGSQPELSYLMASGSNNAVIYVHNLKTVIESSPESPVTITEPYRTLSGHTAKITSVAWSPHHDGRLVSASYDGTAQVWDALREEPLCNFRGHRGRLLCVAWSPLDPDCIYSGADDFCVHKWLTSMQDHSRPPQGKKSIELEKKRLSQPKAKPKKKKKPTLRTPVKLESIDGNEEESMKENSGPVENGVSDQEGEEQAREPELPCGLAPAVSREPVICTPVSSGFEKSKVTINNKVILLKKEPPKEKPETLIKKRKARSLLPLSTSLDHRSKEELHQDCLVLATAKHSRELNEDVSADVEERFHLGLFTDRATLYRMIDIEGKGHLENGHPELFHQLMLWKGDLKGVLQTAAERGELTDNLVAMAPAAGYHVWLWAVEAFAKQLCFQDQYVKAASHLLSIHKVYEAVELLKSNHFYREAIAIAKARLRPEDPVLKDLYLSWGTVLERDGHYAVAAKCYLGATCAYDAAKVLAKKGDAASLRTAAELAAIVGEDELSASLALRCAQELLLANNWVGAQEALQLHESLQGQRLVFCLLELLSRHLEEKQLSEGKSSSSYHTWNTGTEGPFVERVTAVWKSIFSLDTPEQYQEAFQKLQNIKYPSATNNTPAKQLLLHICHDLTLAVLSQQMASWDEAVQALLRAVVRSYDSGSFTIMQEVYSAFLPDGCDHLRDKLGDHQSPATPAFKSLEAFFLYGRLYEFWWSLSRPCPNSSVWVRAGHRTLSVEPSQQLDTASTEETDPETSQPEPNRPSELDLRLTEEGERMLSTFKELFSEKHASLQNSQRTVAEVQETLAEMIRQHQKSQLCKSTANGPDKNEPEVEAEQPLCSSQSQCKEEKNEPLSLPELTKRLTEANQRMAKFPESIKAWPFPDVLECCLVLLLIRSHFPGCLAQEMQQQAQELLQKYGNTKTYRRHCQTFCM
Chain of UniProt P56192 (P56192 whole entry): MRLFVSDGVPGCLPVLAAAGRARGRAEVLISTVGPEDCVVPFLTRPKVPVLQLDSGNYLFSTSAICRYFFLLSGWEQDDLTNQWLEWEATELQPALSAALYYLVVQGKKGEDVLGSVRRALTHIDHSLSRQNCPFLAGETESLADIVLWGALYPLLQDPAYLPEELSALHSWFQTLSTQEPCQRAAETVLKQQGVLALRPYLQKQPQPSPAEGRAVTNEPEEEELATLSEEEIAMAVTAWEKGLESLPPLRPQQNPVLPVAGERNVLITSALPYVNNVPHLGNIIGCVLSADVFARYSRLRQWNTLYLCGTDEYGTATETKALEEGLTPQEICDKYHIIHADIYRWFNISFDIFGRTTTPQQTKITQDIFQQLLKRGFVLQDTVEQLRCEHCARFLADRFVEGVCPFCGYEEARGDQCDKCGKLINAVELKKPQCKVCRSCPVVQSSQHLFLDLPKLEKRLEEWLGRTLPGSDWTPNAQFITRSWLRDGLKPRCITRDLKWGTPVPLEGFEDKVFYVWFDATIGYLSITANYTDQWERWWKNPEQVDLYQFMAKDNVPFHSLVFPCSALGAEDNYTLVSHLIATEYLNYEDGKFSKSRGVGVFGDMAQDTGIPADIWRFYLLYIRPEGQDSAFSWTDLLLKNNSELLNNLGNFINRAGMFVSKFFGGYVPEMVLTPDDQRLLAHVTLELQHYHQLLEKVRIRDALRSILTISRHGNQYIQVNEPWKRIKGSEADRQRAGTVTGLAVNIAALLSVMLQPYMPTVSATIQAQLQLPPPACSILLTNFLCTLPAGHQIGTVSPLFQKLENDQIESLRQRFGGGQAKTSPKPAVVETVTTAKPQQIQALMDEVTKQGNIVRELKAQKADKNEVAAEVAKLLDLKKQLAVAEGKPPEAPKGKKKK
Chain of UniProt Q96RR4 (Q96RR4 whole entry, looked up): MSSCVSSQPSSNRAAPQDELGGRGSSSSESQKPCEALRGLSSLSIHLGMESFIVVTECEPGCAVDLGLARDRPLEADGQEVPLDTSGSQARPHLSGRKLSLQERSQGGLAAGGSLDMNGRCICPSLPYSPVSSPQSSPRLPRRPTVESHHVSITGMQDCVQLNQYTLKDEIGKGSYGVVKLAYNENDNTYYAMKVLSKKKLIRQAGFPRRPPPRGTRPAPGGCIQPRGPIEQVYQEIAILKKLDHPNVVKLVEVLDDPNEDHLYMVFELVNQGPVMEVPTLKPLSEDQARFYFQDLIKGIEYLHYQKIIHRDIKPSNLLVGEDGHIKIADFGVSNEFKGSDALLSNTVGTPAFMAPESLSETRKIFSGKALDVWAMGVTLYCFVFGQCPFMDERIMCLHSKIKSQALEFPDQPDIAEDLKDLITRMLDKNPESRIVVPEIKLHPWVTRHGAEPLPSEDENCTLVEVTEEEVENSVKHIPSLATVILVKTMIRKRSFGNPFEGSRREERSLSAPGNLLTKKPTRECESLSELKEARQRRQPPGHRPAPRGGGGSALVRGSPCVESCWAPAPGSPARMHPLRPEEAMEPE
Chain of UniProt Q9H2K8 (Q9H2K8 whole entry, looked up): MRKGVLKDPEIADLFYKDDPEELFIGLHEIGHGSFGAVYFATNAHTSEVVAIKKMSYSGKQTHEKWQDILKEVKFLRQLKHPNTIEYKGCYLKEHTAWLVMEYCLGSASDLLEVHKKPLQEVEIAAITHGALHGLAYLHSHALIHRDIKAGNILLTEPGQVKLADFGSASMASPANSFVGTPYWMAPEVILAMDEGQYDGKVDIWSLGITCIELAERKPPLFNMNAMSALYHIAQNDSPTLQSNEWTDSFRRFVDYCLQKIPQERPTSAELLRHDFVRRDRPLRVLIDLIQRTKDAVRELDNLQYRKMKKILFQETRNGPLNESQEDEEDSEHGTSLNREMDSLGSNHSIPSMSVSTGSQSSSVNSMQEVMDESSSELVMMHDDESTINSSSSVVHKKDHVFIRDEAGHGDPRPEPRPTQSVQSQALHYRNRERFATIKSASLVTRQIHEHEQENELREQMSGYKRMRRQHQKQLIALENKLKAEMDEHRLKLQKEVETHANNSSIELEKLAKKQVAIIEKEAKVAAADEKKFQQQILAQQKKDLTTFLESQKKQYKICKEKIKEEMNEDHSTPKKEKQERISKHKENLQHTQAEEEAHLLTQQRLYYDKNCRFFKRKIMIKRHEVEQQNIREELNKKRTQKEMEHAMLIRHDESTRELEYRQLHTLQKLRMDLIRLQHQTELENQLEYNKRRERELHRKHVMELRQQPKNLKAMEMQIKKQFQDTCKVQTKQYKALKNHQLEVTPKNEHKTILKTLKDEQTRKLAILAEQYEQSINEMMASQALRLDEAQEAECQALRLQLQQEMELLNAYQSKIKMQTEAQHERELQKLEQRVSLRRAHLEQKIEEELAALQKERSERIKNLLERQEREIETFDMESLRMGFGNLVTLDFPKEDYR
Chain of UniProt Q9BZL6 (Q9BZL6 whole entry): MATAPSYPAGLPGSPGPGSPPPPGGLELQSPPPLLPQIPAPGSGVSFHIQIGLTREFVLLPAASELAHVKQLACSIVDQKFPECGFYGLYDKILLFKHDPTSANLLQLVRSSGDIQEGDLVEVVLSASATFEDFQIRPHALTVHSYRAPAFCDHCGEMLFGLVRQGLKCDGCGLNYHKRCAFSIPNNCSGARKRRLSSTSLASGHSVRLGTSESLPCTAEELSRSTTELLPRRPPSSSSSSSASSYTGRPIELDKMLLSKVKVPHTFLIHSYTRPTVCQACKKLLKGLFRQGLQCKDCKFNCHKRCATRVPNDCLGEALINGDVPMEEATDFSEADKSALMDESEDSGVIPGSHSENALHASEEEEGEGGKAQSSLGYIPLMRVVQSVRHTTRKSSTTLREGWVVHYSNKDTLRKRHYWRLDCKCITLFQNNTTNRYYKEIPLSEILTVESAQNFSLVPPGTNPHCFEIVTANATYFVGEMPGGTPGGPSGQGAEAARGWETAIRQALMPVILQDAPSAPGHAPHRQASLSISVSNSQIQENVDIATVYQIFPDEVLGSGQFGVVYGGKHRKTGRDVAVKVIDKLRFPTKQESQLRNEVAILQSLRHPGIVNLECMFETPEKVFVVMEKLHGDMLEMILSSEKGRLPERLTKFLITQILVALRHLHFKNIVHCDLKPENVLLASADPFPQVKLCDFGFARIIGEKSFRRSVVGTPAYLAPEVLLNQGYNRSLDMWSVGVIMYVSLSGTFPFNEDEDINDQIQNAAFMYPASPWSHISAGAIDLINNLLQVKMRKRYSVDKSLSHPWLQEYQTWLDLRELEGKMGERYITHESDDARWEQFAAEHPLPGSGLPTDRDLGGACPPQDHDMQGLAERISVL
Chain of UniProt P19623 (P19623 whole entry): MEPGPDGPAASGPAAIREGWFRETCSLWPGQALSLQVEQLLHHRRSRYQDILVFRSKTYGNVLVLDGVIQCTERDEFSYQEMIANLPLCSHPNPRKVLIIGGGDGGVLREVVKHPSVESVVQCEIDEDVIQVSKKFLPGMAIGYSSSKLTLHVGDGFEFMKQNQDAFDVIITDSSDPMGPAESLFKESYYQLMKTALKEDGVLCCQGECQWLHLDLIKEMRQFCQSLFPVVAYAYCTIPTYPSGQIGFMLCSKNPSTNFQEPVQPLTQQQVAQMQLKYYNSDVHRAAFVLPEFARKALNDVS

| Target | log2 fold change |
| --- | --- |
| UniProt P45985 (peptide sequence: DIKPSNILLDR, peptide start residue: 229) | 0.534 |
| HAT1 (peptide sequence: CNTNTAIELK, peptide start residue: 27) (UniProt O14929) | 0.602 |
| UniProt Q15418 (peptide sequence: DILADVNHPFVVK, peptide start residue: 114) | -1.43 |
| UniProt Q16629 (peptide sequence: YFQSPSR, peptide start residue: 189) | 1.29 |
| TROAP (peptide sequence: SCLTAIHCFHEAR, peptide start residue: 717) (UniProt Q12815) | 1.24 |
| TAOK3 (peptide sequence: VLIDLIQR, peptide start residue: 285) (UniProt Q9H2K8) | -1.49 |
| MED12 (peptide sequence: NVSFNPAK, peptide start residue: 61) (UniProt Q93074) | 0.555 |
| UniProt Q9BUB5 (peptide sequence: GLPTPQVLQR, peptide start residue: 382) | 0.803 |
| RPS17 (peptide sequence: NKIAGYVTHLMK, peptide start residue: 48) (UniProt P08708) | 0.59 |
| RIPK2 (peptide sequence: KTEYPDVAWPLR, peptide start residue: 110) (UniProt O43353) | -0.494 |
| UniProt Q13131 (peptide sequence: VGKHELTGHK, peptide start residue: 43) | -5 |
| SCRN3 (peptide sequence: IMLDNMR, peptide start residue: 369) (UniProt Q0VDG4) | 0.327 |
| UniProt Q9H9C1 (peptide sequence: LLLDLFR, peptide start residue: 239) | -1.26 |
| RFESD (peptide sequence: EYSSVCVGREDDIK, peptide start residue: 14) (UniProt Q8TAC1) | 0.768 |
| AK2 (peptide sequence: NLETPLCK, peptide start residue: 86) (UniProt P54819) | 0.399 |
| QDPR (peptide sequence: EGGLLTLAGAK, peptide start residue: 128) (UniProt P09417) | 0.635 |
| LIMK2 (peptide sequence: TLDFGLNVK, peptide start residue: 553) (UniProt P53671) | -1.38 |
| HBE1 (peptide sequence: MNVEEAGGEALGR, peptide start residue: 19) (UniProt P02100) | 0.28 |
| PAK2 (peptide sequence: MTDEEIMEK, peptide start residue: 227) (UniProt Q13177) | -2.15 |

| Target | log2 fold change |
| --- | --- |
| UniProt Q13188 (peptide sequence: AIFMIPTNPPPTFR, peptide start residue: 232) | -3.02 |
| AKT1 (peptide sequence: HRVTMNEFEYLK, peptide start residue: 143) (UniProt P31749) | -0.676 |
| UniProt P62995 (peptide sequence: SPSPYYSR, peptide start residue: 264) | 1.31 |
| UniProt P49674 (peptide sequence: FDDKPDYSYLR, peptide start residue: 260) | -0.398 |
| PRKD2 (peptide sequence: LSSTSLASGHSVR, peptide start residue: 196) (UniProt Q9BZL6) | 1.18 |
| SRM (peptide sequence: AAFVLPEFAR, peptide start residue: 286) (UniProt P19623) | 0.362 |
| EIF2AK4 (peptide sequence: DLKPVNIFLDSDDHVK, peptide start residue: 848) (UniProt Q9P2K8) | -1.33 |
| UniProt O00506 (peptide sequence: LADFGVAGQLTDTQIKR, peptide start residue: 160) | -1.08 |
| MARS (peptide sequence: SCPVVQSSQHLFLDLPK, peptide start residue: 440) (UniProt P56192) | 0.233 |
| PRKAR2A (peptide sequence: GQYFGELALVTNKPR, peptide start residue: 333) (UniProt P13861) | 0.659 |
| SNRK (peptide sequence: IAGLYDLDKTLGR, peptide start residue: 12) (UniProt Q9NRH2) | -2.34 |
| UniProt P45984 (peptide sequence: DLKPSNIVVK, peptide start residue: 151) | -2.08 |
| GTSE1 (peptide sequence: SIPGAAEKPK, peptide start residue: 228) (UniProt Q9NYZ3) | 0.58 |
| CAMKK2 (peptide sequence: FYFQDLIK, peptide start residue: 291) (UniProt Q96RR4) | -2.2 |
| CHD4 (peptide sequence: SDSEGSDYTPGK, peptide start residue: 103) (UniProt Q14839) | 1.11 |
| GEMIN5 (peptide sequence: MLSTFKELFSEK, peptide start residue: 1352) (UniProt Q8TEQ6) | -1 |
| PIK3CB (peptide sequence: VFGEDSVGVIFK, peptide start residue: 794) (UniProt P42338) | -0.385 |
| USP8 (peptide sequence: SYSSPDITQAIQEEEKR, peptide start residue: 716) (UniProt P40818) | 1.8 |
| PRKAR2B (peptide sequence: CVGNYDNR, peptide start residue: 211) (UniProt P31323) | 0.866 |
